This excerpt belongs to a sample that is enriched for hits.
KDM5B inhibitor = blocks human KDM5B histone demethylase activity | Q9UGL1 | KDM5B demethylase, FDH-coupled NADH fluorescence (FDH is formaldehyde dehydrogenase) | Potency, µM (highest dose often 57.7 µM), most hits filed as inhibitors | 220,000 tested, 2.6% active; active = well fitted inhibition curve with a large enough effect; also: 0% is about no effect; nearly all actives have a fitted effect of over 70% in size
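Compound dilutions met 200 nM (final) KDM5BΔAP for 10 min at room temperature before substrate addition. The substrate mix held 12.5 µM H3K4me3 with cofactors 25 µM α-ketoglutarate and 50 µM Fe²⁺. NADH signal gain over 30 min defined activity.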
Active calls of the source: *; i = inactive. Potency is read from the fitted curve at half-maximal effect.

SMILES | KDM5B inhibitor
Cc1ccc(C2C(C#N)=C(N)Oc3c2oc(CO)cc3=O)cc1C (stereo unspecified) | i
COC1CN(c2cccc(F)c2)C12CCN(C(=O)NCCc1ccccc1)CC2 (stereo unspecified) | i
Cc1cc(C)c2c(C(=O)N3CCN(C)C4(CCN(C)CC4)C3)cc(C)nc2c1 | 25µM*
O=C(CSc1ncc(-c2ccc(Br)cc2)o1)N1CCCCCC1 | i
COCCNC(=O)c1cnc2c(c1)N(Cc1ccccc1C(F)(F)F)CCC2 | 35µM*
Cn1nnnc1C1CCCN(C(=O)c2ccc3cc[nH]c3c2)C1 (stereo unspecified) | 20µM*
CCCCCCn1nc(C(=O)OCC(=O)Nc2ccc(C)c(F)c2)c2ccccc2c1=O | i
Clc1ccccc1Nc1cnc2ccc(N3CCOCC3)nn12 | 32µM*
COc1ccc(NC(=O)c2nn(C)c(=O)c3ccccc23)cc1OC1CCCC1 | i
CC(=O)NC1(C)CCN(Cc2cnc(-c3ccccc3)s2)CC1 | i
Fc1ccc(CN2Cc3[nH]cnc3C[C@H]2c2nc(-c3ccc(F)c(Cl)c3)no2)cc1 | 35µM*
CCn1nc(C)c(CN2CCC3(CC2)CN(c2ccncn2)CC3CO)c1C (stereo unspecified) | i
O=C(CCc1nc2ccccc2c(=O)[nH]1)N1CCCCC1 | i
Fc1cccc(-n2nc(C3CCOCC3)nc2CNC2CC2)c1 | i
Cc1nc2cc(NC(=O)C3CC(=O)N(C4CCCC4)C3)ccc2o1 (stereo unspecified) | i
Cc1nc2ncnn2c(N2CCOCC2)c1Cc1ccccc1 | i
CCOC(=O)c1c(C)sc2c1OC(N)=C(C#N)C21C(=O)N(C)c2ccccc21 (stereo unspecified) | i
Cc1ccc(C)c(S(=O)(=O)Nc2ccc(S(=O)(=O)C3CCCC3)cc2)c1 | i
CCOC(=O)c1cnn(-c2cc(C)nc3c(-c4ccc(F)cc4)cnn23)c1N | i
O=C(NCCc1ccccn1)c1ccc(C2CCCCC2)cc1 | i
CCc1cccc(CC)c1NC(=O)COC(=O)c1cc(=O)c2ccccc2o1 | i
N#Cc1ccc(C(=O)N2CCC3(CC2)CN(c2ncccn2)CC3CO)cc1 (stereo unspecified) | 22µM*
Cc1ccc(Nc2nc(NCCO)nc3c2cnn3C)cc1C | i
COc1cc(C)cc(OC)c1OCc1ccc(C#N)cc1 | i
O=C(NCCc1nc(-c2cccnc2)no1)C1CC2(CCNCC2)CN1 (stereo unspecified) | i
SMILES | KDM5B inhibitor
Cc1oc(-c2ccc(C(=O)N3CCN(C)CC3)cc2)nc1CN1CCc2ccccc21 | i
Cc1nc2scc(C)n2c(=O)c1S(=O)(=O)N1CCN(c2ccccc2)CC1 | i
O=C(NC1CCCc2ccccc21)c1ccc2c(Cl)c3c(nc2c1)CCCC3 (stereo unspecified) | i
COc1ccc(-c2nc3cc(C)ccc3cc2CN2CCCC(CO)C2)cc1OC (stereo unspecified) | i
Fc1ccc(-c2nnn(Cc3cc4c(cc3Br)OCO4)n2)cc1 | i
O=C(Nc1ccccc1)O[C@@H]1CO[C@H]2[C@@H]1OC[C@@H]2n1nnnc1SCc1ccco1 | 35µM*
O=C(C1CC1)N1Cc2ccccc2NC(=O)C12CCNC2 (stereo unspecified) | i
COc1ccccc1CCC(=O)N1C[C@@H](CO)[C@H](NC(C)=O)C1 | i
O=C1CSc2ccc(C(=O)NNC(=O)c3ccc(COc4ccccc4)o3)cc2N1 | i
CN1CCC2(C1)CN(CC1CC1)c1ccc(C(=O)NCC3CC3)cc12 (stereo unspecified) | 35µM*
O=C(O)CCC1NC(=O)N(CCc2c[nH]c3ccc(F)cc23)C1=O (stereo unspecified) | i
O=C(Nc1ccnn1C1CCN(C(=O)CCCc2ccccc2)CC1)c1cccc(F)c1 | i
Cc1nc(CC(=O)NCc2ccccn2)cs1 | i
COc1ccc(Br)cc1/C=N/OC(C)=O | i
Cc1ccc(-c2ccc(=O)n(CC(=O)Nc3c(C)cccc3C)n2)cc1S(=O)(=O)N1CCOCC1 | i
COCCNC(=O)c1nc(-c2ccc(F)cc2)c2ccccn12 | 40µM*
Cc1ncc(-c2c(-c3ccccc3)ncn2CC(c2ccco2)N2CCCC2)[nH]1 (stereo unspecified) | 25µM*
Cc1cc(C(=O)NCC(C)C)ccc1N | i
COCCN[C@@H]1C[C@@H]2c3[nH]c4ccccc4c3C[C@@H](C(=O)OC)N2[C@H](c2ccc(F)c(F)c2)C1 | 13µM*
Cc1ccc(-c2csc(-c3ccccc3N)n2)cc1 | i
CCOc1ccc(Nc2nc(N)c(C(=O)c3ccc(OC)c(OC)c3)s2)cc1 | i
COc1ccc(-c2[nH]nc3ncc(-c4cn[nH]c4)nc23)c(C)c1 | 32µM*
O=C(Nc1ccccc1Cl)c1ccc2c(Cl)c3c(nc2c1)CCCC3 | i
COCCCNC(=O)C1(CCO)CCN(Cc2ccccc2)C1 (stereo unspecified) | i
C[S+](=O)([O-])c1ccc(-c2ncc3c(n2)OCCN(c2ccccc2)C3=O)cc1 | i
SMILES | KDM5B inhibitor
CCCc1ccc(NC(=O)c2nccnc2N)cc1 | i
c1ccc(-c2ccnc(NCC(c3ccncc3)N3CCOCC3)n2)nc1 (stereo unspecified) | i
CCNC(=O)O[C@@H]1CO[C@H]2[C@@H]1OC[C@@H]2NS(=O)(=O)c1ccc2ccccc2c1 | i
CN1CCC(Cn2ccc3c(N4CCOCC4)nc(-c4cccc(N[S+](C)(=O)[O-])c4)cc32)CC1 | i
CCOC(=O)C1=C(C)O[C@]23OC(N)=C(C#N)[C@]12C(=O)c1ccccc13 | i
Cc1ccccc1-c1cc(=O)c2cc(NC(=O)c3cccnc3)ccc2o1 | i
Cc1nc2cc(F)ccc2cc1C(=O)N1CCCC(C)CC1 (stereo unspecified) | i
CCCCn1c(=O)c2c(nc(-n3nc(C)c(C)c3C)n2Cc2ccc(F)cc2)n(C)c1=O | i
O=C(CN1CCC2(CC1)OCCO2)Nc1ccc(F)cc1 | i
NC(=O)c1ccc(NC(=O)C(F)(OC(F)(F)C(F)(F)C(F)(F)F)C(F)(F)F)cc1 (stereo unspecified) | i
CC1(CNCc2ccccc2)COc2ccc(C(=O)Nc3cccnc3)cc2N1 (stereo unspecified) | i
Cn1nc(C(=O)Nc2ccnn2Cc2ccc(Cl)cc2Cl)c2ccccc2c1=O | i
COc1ccc(Nc2nc3ccccc3nc2NS(=O)(=O)c2ccc(C)c(C)c2)c(OC)c1 | i
Cc1nc(-c2ccc(S(=O)(=O)Nc3ccccc3F)cc2)co1 | i
CCC[C@H]1CN(CC(=O)NCCc2ccc(F)cc2)C[C@@H]1NC(C)=O | i
CCOc1ccccc1CNC(=O)c1c(C)noc1-c1ccc2c(c1)OCO2 | 28µM*
COc1cccc(NC(=O)CSc2nnc(COc3ccccc3)n2Cc2ccco2)c1 | i
CC(C)NC(=O)/C=C/c1cccc(Cl)c1 | i
COCCC(=O)N1CCCC(C(=O)N2CCN(c3ccccn3)CC2)CCNC(=O)CC1 (stereo unspecified) | 28µM*

Bioassay records from PubChem.
